The values that follow come from PubChem BioAssay AID743279 (National Center for Advancing Translational Sciences (NCATS), 2014).

In all, about 360,000 compounds went through this assay and about 17,000 (4.7%) were called active. Not shown: some 5% with an inconclusive outcome. The entries come from a sample that favours actives as a whole. A number with no mark means an inactive call. No stated cut-off is given here; in the data, active means activity change below about -50%; inconclusive means mostly about -30% to -49%; inactive means weaker than that.
On the % scale 0 is the no-effect control and ±100 the full control effect.

A short description of this experiment: qHTS for Inhibitors of Inflammasome Signaling: IL-1-beta AlphaLISA Primary Screen. Conditions: THP-1 LPS/ATP IL-1B secretion, 16 h; at 57.5 µM, active compounds read low. In a few lines: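 Secreted IL-1B measured by AlphaLISA bead assay after 16 h compound exposure of THP-1 cells; compounds (final up to 57.5 uM) added 1 h before LPS (250 ng/mL) and ATP (1.25 mM) stimulation; lower signal means less secretion.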
For orientation: Quantitative high-throughput screening tests each substance at several concentrations.
With `COc1ccc(C)cc1S(=O)(=O)NC1CCCCC1`, the activity change is -4.98%.

`CCC(=O)N1CCc2cc(Br)c(S(=O)(=O)NCCN3CCCCC3CC)cc21` (stereo not drawn): the activity change was -5.22%. For `Cc1ccc(-c2cnc(C(O)c3cccc(C)c3C)[nH]2)cc1` (stereo not drawn) the value was -19.2%; for `O=C(NCc1ccccc1)c1cccc(NC(=O)C2CCCCC2)c1`, -13.6%; for `OC[C@@H]1CN(Cc2ccncc2)C[C@H](n2cnc3c(N4CCN(c5ccccc5)CC4)ncnc32)O1`, 3.63%. For `O=C(C1=C[C@H](c2coc3ccccc3c2=O)C[C@H](OCc2ccc(CO)cc2)O1)N1CCN(Cc2ccccc2)CC1` the value was -63.5% (active); for `COCCNC(=S)N/N=C/c1c(C)[nH]c2ccccc12`, -69.7% (active); for `c1ccc2c(NCC3CCCO3)nc(-c3ccncc3)nc2c1` (stereo not drawn), -27.3%. On to `Cc1ccc(-c2ccc(CN3C(C(C)C)C(=O)N(Cc4cn(CCC5OCCO5)nn4)CCS3(=O)=O)cc2)cc1` (stereo not drawn), for which the activity change is 14.8%. For `COc1ccc([C@H]2N[C@]3(CCCN(CC4CCCCC4)C3=O)[C@H]3C(=O)N(C)C(=O)[C@@H]23)cc1` the value was -15%. For `CCOC(=O)c1ccc2c(c1)nc(C)n2CC` the value was -16.9%; for `O=C(NCc1ccccc1)c1onc(CSc2nc3ccccc3[nH]2)c1C(=O)NCc1ccccc1`, -5.65%.

For the compound `CCCCCCNC(=O)O[C@H]1CN(C(=O)OC(C)C)N(C(=O)OC(C)C)[C@@H]2CN(S(=O)(=O)c3ccc(C)cc3)C[C@]12O`, the activity change was -63.8% (active). For `CC(C)(C)OC(=O)CNC(=O)c1[nH]cnc1C(=O)N[C@@H](CCCCN)C(=O)OC(C)(C)C` the value was -12.6%; for `CCCCCCCCN1C(=O)[C@H](CC(=O)NCc2cccc3ccccc23)C[C@@]2(C(=O)OC)CCCCC=C12`, -30%. For `COc1cccc(/C=N/Nc2ccc(S(=O)(=O)Nc3ccccc3C(=O)O)cc2[N+](=O)[O-])c1O` the value was -5.79%. For `CCN(C(=O)CN1CCN(Cc2ccccc2)CC1)c1c(N)n(Cc2ccccc2)c(=O)[nH]c1=O` the value was 27.8%; for `c1ccc(-c2cc3c(NCC4COc5ccccc5O4)ncnc3s2)cc1` (stereo not drawn), -59.2% (active). With `COc1cc(NC(=O)c2[nH]cnc2C(N)=O)cc(C(=O)Nc2cccc(C(F)(F)F)c2)c1`, the activity change is -16%. For `CCN(c1ccccc1)S(=O)(=O)c1cc(C(=O)NCc2ccccn2)ccc1C` the value was -10.4%.

For `O=C(Nc1ccc(Cl)cc1)Nc1nnc(/C=C/c2ccccc2)s1`, the activity change was 11.5%.

As to `O=S(=O)(Cc1ccc(Cl)cc1Cl)c1ccc(Cl)cc1`, the activity change is -1.43%. Regarding `COc1cccc(C2c3[nH]c4ccccc4c3CCN2Cc2cccc(C)n2)c1` (stereo not drawn), the activity change is -5.35%.

As for `O=C(NCCCO)c1cc2c([nH]c3ccccc32)c(-c2ccc(F)cc2)n1`, the activity change was -65.7% (active). As to `Cc1cc(-c2nnc(SCC(=O)Nc3ccc(F)cc3)n2N)n[nH]1`, the activity change is 20.7%. For `O=C(c1ccc(CS(=O)(=O)c2ccccc2)o1)N1CCN(c2ccccc2)CC1` the value was 41.8%.

On to `CSCCC(NC(=O)COc1ccccc1)C(=O)N1CCN(c2cccc(C(F)(F)F)c2)CC1` (stereo not drawn), for which the activity change is -61.8% (active). For `Cc1nn(C)cc1C(=O)c1ccccc1` the value was 0%; for `CC1CCN(C(=S)c2ccc(-c3ccc(Cl)cc3Cl)o2)CC1`, -11.9%.

For `CC(C)N=C1CCCC1C(=S)SSC(=S)C1CCCC1=NC(C)C` (stereo not drawn), the activity change was -104% (active).

`CCOC(=O)COc1nc(C)cc(C(F)(F)F)c1C#N`: the activity change is -4.72%. For `COc1cccc(CNc2nc(NCc3cccs3)nc3ccsc23)c1` the value was -4.63%.

Consider `Cc1cccc(C)c1NC(=O)CN1CCN(c2ccc(F)cc2)CC1`, for which the activity change is 21.6%.

Turning to `O=C1/C(=C/c2cccs2)CCc2ccccc21`, the activity change is -13.1%. Consider `Cc1cccc(N2CCN(C(=O)/C=C/c3ccco3)CC2)c1C`, for which the activity change is -12.5%.

Take `COc1ccc2ccccc2c1/C=N/NC(=O)c1cc(C)[nH]n1`: the activity change is 0%. For `CC(C)(C)C(=O)CN1C2=NCCN2c2ccccc21` the value was 0%; for `CC1C(C)N(C(=O)CCl)c2ccccc2N1C(=O)CCl` (stereo not drawn), -101% (active); for `CC(OC(=O)c1ccc2ccccc2n1)C(=O)c1ccccc1` (stereo not drawn), 14.9%. For `CCCCNc1nc2c(c(=O)[nH]c(=O)n2C)n1CCOc1ccccc1` the value was 26.9%. On to `CCCC(=O)n1nc(NCc2ccc(OC)cc2)nc1NCc1ccc(OC)cc1`, for which the activity change is 15.3%.

As for `COc1ccc(CCNc2cc(N3CCN(C(=O)c4ccccc4OC)CC3)ccc2[N+](=O)[O-])cc1OC`, the activity change was 42.9%.

For `Cc1ccc2oc(=O)ccc2c1`, the activity change was 12.6%. For `COc1ccc(NC(=O)CN2C(=O)CSc3ccc(S(=O)(=O)N4CCC(C)CC4)cc32)cc1` the value was -67.1% (active); for `Cc1cc(C(=O)O)ccc1[N+](=O)[O-]`, -16.6%; for `COc1ccc(COC(=O)NC(C(=O)O)c2ccccc2)cc1` (stereo not drawn), 7.03%.

As to `COCCN(C(=O)C(C)N1C(=O)c2ccccc2C1=O)c1c(N)n(CC(C)C)c(=O)[nH]c1=O` (stereo not drawn), the activity change was 13.1%. With `CC1=NOC(=O)/C1=C\c1ccccc1`, the activity change was 11.9%. For `O=C(COc1ccccc1Cl)Nn1cnnc1` the value was 26.3%. For the compound `CC(C)(C)OC(=O)N1CCC(C(=O)Nc2cccc(C(=O)NCCc3ccccc3)c2)CC1`, the activity change is 17.9%. For `CCC(C(=O)NCc1cccnc1)n1nc(C)c2sc3ccccc3c2c1=O` (stereo not drawn) the value was -16.1%; for `COc1ccc(-c2oc3ncnc(NCCCO)c3c2-c2ccc(OC)cc2)cc1`, -68.8% (active). `CCOc1ccc(-c2ccc(SCC(=O)N3CCOCC3)nn2)cc1`: the activity change was 71%. For `N#CCCN(C(=O)Nc1ccc(Cl)c(Cl)c1)C1CCCCC1`, the activity change was -24.2%.

`Brc1ccc2nc(N3CCCC3)sc2c1`: the activity change was 32.8%. Turning to `Cc1cc(C)nc(-n2ncc3c2CC(c2ccc(C(C)C)cc2)CC3=O)n1` (stereo not drawn), the activity change is -85.9% (active).

For `CC(=O)Nc1cccc(Nc2ccc(C#N)cc2)c1`, the activity change was -18.3%.

On to `COc1ccc(NC(=O)N2CCCC(C(=O)Nc3ccccc3OC)C2)cc1` (stereo not drawn), for which the activity change was -1.11%. For `Cc1ccc2nc(-c3cccnc3)c(NC3CCCC3)n2c1` the value was -1.15%; for `Cc1cccc(NC(=S)NCCN(C2CCCCC2)C2CCCC2)c1`, -63.3% (active); for `COc1ccc(CN2CCC(C)(Oc3cccc(F)c3)C2)c2ccccc12` (stereo not drawn), 6.61%. For `COc1ccc2oc(=O)cc(-c3cc4ccccc4o3)c2c1` the value was -52.1% (active); for `COc1ccc(CN2C(=O)C(CC(=O)NCc3cccc4ccccc34)CC(C(=O)N3CCOCC3)=C2C)cc1` (stereo not drawn), -5.05%.
